Many of the other results were omitted from the sample, so the strongest signals are more common in it than they were.
Key:
Experiment in all cases: glycan array binding signal (z-score within array); higher = stronger binding
Details in all cases: glycan notation: IUPAC condensed, linker removed
Fuc(a1-2)Gal(b1-4)GlcNAc = target: Fuc(a1-2)Gal(b1-4)GlcNAc
How it was run: (§1)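 Glycan array data were curated from 3228 arrays in the Consortium for Functional Glycomics database and kept only where the protein sequence was available. Glycan names were converted to IUPAC-condensed notation, and columns mapping to the same glycan were averaged. The binding signal is a within-array Z-score, averaged across arrays of the same protein sequence at different concentrations or buffers and across linkers. Negative Z-scores can be read as non-binding.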

[1] = target: Fuc(a1-2)[Gal(a1-4)]Gal(b1-4)GlcNAc
How it was run: as §1

[2] = target: Fuc(a1-2)[GalNAc(a1-3)]Gal(b1-4)GlcNAc(b1-2)Man(a1-3)[Fuc(a1-2)[GalNAc(a1-3)]Gal(b1-4)GlcNAc(b1-2)Man(a1-6)]Man(b1-4)GlcNAc(b1-4)GlcNAc
How it was run: as §1

[3] = target: Fuc(a1-2)[GalNAc(a1-3)]Gal(b1-4)GlcNAc(b1-3)Gal(b1-4)GlcNAc
How it was run: as §1

[4] = target: Fuc(a1-2)[GalNAc(a1-3)]Gal(b1-4)GlcNAc(b1-3)Gal(b1-4)GlcNAc(b1-3)Gal(b1-4)GlcNAc
How it was run: as §1

[5] = target: Fuc(a1-2)[GalNAc(a1-4)]Gal(b1-4)GlcNAc
How it was run: as §1

[6] = target: Gal(a1-4)Gal(b1-4)GlcNAc(b1-3)Gal(b1-4)Glc
How it was run: as §1

Gal(a1-4)GlcNAc = target: Gal(a1-4)GlcNAc
How it was run: as §1

[7] = target: Gal(b1-3)GlcNAc(b1-3)Gal(b1-4)Glc
How it was run: as §1

[8] = target: Gal(b1-3)GlcNAc(b1-3)Gal(b1-4)GlcNAc
How it was run: as §1

[9] = target: Gal(b1-4)GlcNAc(b1-2)Man(a1-3)[GlcNAc(b1-2)Man(a1-6)]Man(b1-4)GlcNAc(b1-4)GlcNAc
How it was run: as §1

[10] = target: Gal(b1-4)GlcNAc(b1-2)[Gal(b1-4)GlcNAc(b1-4)]Man(a1-3)[Gal(b1-4)GlcNAc(b1-2)[Gal(b1-4)GlcNAc(b1-6)]Man(a1-6)]Man(b1-4)GlcNAc(b1-4)GlcNAc
How it was run: as §1

[11] = target: Gal(b1-4)GlcNAc(b1-3)Gal(b1-4)GlcNAc
How it was run: as §1

[12] = target: Gal(b1-4)GlcNAc(b1-3)[Gal(b1-4)GlcNAc(b1-6)]Gal(b1-4)GlcNAc
How it was run: as §1

[13] = target: Gal3S(b1-4)[Fuc(a1-3)]Glc
How it was run: as §1

Gal6S(b1-4)Glc = target: Gal6S(b1-4)Glc
How it was run: as §1

GalNAc(a1-3)GalNAc = target: GalNAc(a1-3)GalNAc
How it was run: as §1

[14] = target: GlcNAc(a1-4)Gal(b1-4)GlcNAc(b1-3)Gal(b1-4)GlcNAc(b1-3)Gal(b1-4)GlcNAc
How it was run: as §1

[15] = target: GlcNAc(a1-6)Gal(b1-4)GlcNAc
How it was run: as §1

GlcNAc(b1-3)Man = target: GlcNAc(b1-3)Man
How it was run: as §1

[16] = target: GlcNAc(b1-3)[GlcNAc(b1-4)][GlcNAc(b1-6)]GlcNAc
How it was run: as §1

[17] = target: GlcNAc(b1-4)Gal(b1-4)GlcNAc
How it was run: as §1

[18] = target: GlcNAc(b1-4)GlcNAc(b1-4)GlcNAc(b1-4)GlcNAc(b1-4)GlcNAc
How it was run: as §1

GlcNAc(b1-6)GalNAc = target: GlcNAc(b1-6)GalNAc
How it was run: as §1

Kdn(a2-3)Gal(b1-3)GalNAc = target: Kdn(a2-3)Gal(b1-3)GalNAc
How it was run: as §1

[19] = target: Man(a1-2)Man(a1-2)Man(a1-6)[Man(a1-3)]Man
How it was run: as §1

[20] = target: Man(a1-2)Man(a1-3)[Man(a1-6)]Man(a1-6)[Man(a1-2)Man(a1-3)]Man(b1-4)GlcNAc(b1-4)GlcNAc
How it was run: as §1

[21] = target: Man(a1-3)[Man(a1-6)]Man(a1-6)[Man(a1-3)]Man
How it was run: as §1

[22] = target: Neu5Ac(a2-3)Gal(b1-4)GlcNAc
How it was run: as §1

[23] = target: Neu5Ac(a2-3)Gal(b1-4)GlcNAc(b1-3)Gal(b1-3)GlcNAc
How it was run: as §1

[24] = target: Neu5Ac(a2-3)Gal(b1-4)GlcNAc6S
How it was run: as §1

[25] = target: Neu5Ac(a2-6)Gal(b1-4)GlcNAc
How it was run: as §1

[26] = target: Neu5Ac(a2-6)Gal(b1-4)GlcNAc(b1-2)Man(a1-3)[Man(a1-6)]Man(b1-4)GlcNAc(b1-4)GlcNAc
How it was run: as §1

[27] = target: Neu5Ac(a2-6)Gal(b1-4)GlcNAc(b1-3)Gal(b1-4)GlcNAc
How it was run: as §1

[28] = target: Neu5Gc(a2-3)Gal(b1-3)[Fuc(a1-4)]GlcNAc
How it was run: as §1

B1: Tachylectin-2 (Tachypleus tridentatus), TAL2_TACTR (protein)
chain: VGGESMLRGVYQDKFYQGTYPQNKNDNWLARATLIGKGGWSNFKFLFLSPGGELYGVLNDKIYKGTPPTHDNDNWMGRAKKIGNGGWNQFQFLFFDPNGYLYAVSKDKLYKASPPQSDTDNWIARATEIGSGGWSGFKFLFFHPNGYLYAVHGQQFYKALPPVSNQDNWLARATKIGQGGWDTFKFLFFSSVGTLFGVQGGKFYEDYPPSYAHDNWLARAKLIGNGGWDDFRFLFF
Question: Which “glycan array binding signal (z-score)” value (Fuc(a1-2)Gal(b1-4)GlcNAc) does the source give for B1 here?
Answer: -0.309

Question: And the “glycan array binding signal (z-score)” value [1]?
Answer: -0.436

Question: What about the “glycan array binding signal (z-score)” value [2] of the same binder?
Answer: 4.37

Question: And the “glycan array binding signal (z-score)” value [3]?
Answer: 4.29

Question: What about the “glycan array binding signal (z-score)” value [4] of the same binder?
Answer: 4.11

Question: And the “glycan array binding signal (z-score)” value [5]?
Answer: 3.88

Question: And the “glycan array binding signal (z-score)” value [6]?
Answer: -0.296

Question: And the “glycan array binding signal (z-score)” value (Gal(a1-4)GlcNAc)?
Answer: 0.001

Question: What about the “glycan array binding signal (z-score)” value [7] of the same binder?
Answer: -0.315

Question: What about the “glycan array binding signal (z-score)” value [8] of the same binder?
Answer: -0.357

Question: What about the “glycan array binding signal (z-score)” value [9] of the same binder?
Answer: -0.295

Question: And the “glycan array binding signal (z-score)” value [10]?
Answer: -0.294

Question: And the “glycan array binding signal (z-score)” value [11]?
Answer: -0.367

Question: What about the “glycan array binding signal (z-score)” value [12] of the same binder?
Answer: -0.43

Question: And the “glycan array binding signal (z-score)” value [13]?
Answer: -0.39

Question: And the “glycan array binding signal (z-score)” value (Gal6S(b1-4)Glc)?
Answer: -0.268

Question: And the “glycan array binding signal (z-score)” value (GalNAc(a1-3)GalNAc)?
Answer: 4.41

Question: And the “glycan array binding signal (z-score)” value [14]?
Answer: 3.96

Question: What about the “glycan array binding signal (z-score)” value [15] of the same binder?
Answer: 4.99

Question: And the “glycan array binding signal (z-score)” value (GlcNAc(b1-3)Man)?
Answer: -0.096

Question: And the “glycan array binding signal (z-score)” value [16]?
Answer: -0.413

Question: And the “glycan array binding signal (z-score)” value [17]?
Answer: 1.17

Question: And the “glycan array binding signal (z-score)” value [18]?
Answer: 0.004

Question: And the “glycan array binding signal (z-score)” value (GlcNAc(b1-6)GalNAc)?
Answer: 1.42

Question: And the “glycan array binding signal (z-score)” value (Kdn(a2-3)Gal(b1-3)GalNAc)?
Answer: -0.296

Question: And the “glycan array binding signal (z-score)” value [19]?
Answer: -0.33

Question: And the “glycan array binding signal (z-score)” value [20]?
Answer: -0.173

Question: And the “glycan array binding signal (z-score)” value [21]?
Answer: -0.344

Question: What about the “glycan array binding signal (z-score)” value [22] of the same binder?
Answer: -0.374

Question: And the “glycan array binding signal (z-score)” value [23]?
Answer: -0.256

Question: What about the “glycan array binding signal (z-score)” value [24] of the same binder?
Answer: -0.232

Question: And the “glycan array binding signal (z-score)” value [25]?
Answer: -0.176

Question: And the “glycan array binding signal (z-score)” value [26]?
Answer: -0.295

Question: What about the “glycan array binding signal (z-score)” value [27] of the same binder?
Answer: -0.249

Question: And the “glycan array binding signal (z-score)” value [28]?
Answer: -0.316
